# Only some compounds are listed: those with a hit (about 3.5% of all), similar ones and a draw of the others.
# GPR151 ag – activates the human receptor GPR151 | PathHunter beta-arrestin GPR151 cells, luminescence | activation, % at 11.2 µM | 650,000 tested, 1% active | AID 1508602; in the data active = activation above about 4.9%;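 also: 0% = median of compound wells and 100% = cells with positive control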
# MITF inh – inhibitors of human MITF. O75030. AlphaScreen MITF homodimerization, bead proximity signal. inhibition, % at 2.6 µM. 650,000 tested, 0.91% active; in the data active = inhibition above about 50%;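 also: 0% = vehicle wells with protein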
# Target sequence (O75030 whole entry, looked up): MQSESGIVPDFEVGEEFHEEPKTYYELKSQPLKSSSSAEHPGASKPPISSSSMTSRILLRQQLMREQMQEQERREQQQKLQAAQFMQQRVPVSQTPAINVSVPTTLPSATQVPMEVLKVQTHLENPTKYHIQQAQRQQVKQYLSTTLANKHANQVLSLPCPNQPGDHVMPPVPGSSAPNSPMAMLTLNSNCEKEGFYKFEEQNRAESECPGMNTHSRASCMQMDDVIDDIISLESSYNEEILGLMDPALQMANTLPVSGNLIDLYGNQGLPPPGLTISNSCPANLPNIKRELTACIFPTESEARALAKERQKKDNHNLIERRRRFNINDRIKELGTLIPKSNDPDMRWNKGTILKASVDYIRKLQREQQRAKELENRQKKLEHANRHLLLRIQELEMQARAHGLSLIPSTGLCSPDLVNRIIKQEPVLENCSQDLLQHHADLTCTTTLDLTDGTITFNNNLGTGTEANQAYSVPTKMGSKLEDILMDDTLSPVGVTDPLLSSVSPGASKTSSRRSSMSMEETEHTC
# FBW7 activator – human FBW7 E3 ligase activation, primary screen. 650,000 tested, 0.13% active. normalized activity (activation), % at 26.1 µM. AID 1259310. AlphaScreen FBW7–phospho-cyclin E peptide binding, activator screen. Q969H0; in the data active = normalized activity above about 1.9%;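 also: purified mutant Fbw7 with reduced substrate affinity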
# TEAD-YAP inh – TEAD-YAP interaction inhibition; HEK-TIYL cells, TEAD-Gal4/YAP UAS-luciferase luminescence; inhibition, % at 9.12 µM; 640,000 tested, 1.4% active; in the data active = inhibition above about 32%;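 also: 0% = median of test compound wells and 100% = reference inhibitor wells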
# GPR151 confirm – human GPR151 activation, confirmation screen | 6,700 tested, under 10 active | shares compounds with GPR151 ag | AID 1508609 | activation, % at 11.2 µM | GPR151 PathHunter beta-arrestin cells, luminescence, 90 min; % of EA-reagent control over plate median;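 active = mean percent activation across replicates above the confirmation screen cutoff of 4.91%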
# GPR119 counter – activates human GPR119 in a GPR151 counter-screen. shares compounds with GPR151 ag. GPR119 PathHunter beta-arrestin cells, luminescence, 90 min; 0 = compound-well median, 100 = enzyme-acceptor control. activation, % at 11.2 µM. 6,700 tested, 0.3% active. AID 1508611;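 active = mean percent activation in the counterscreen above 29.09%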;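 also: counterscreen on off-target GPR119 to flag nonselective hits from the GPR151 activator screen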
# * = called active by the depositor; . = not tested or not shown; ! = repeats disagree.
SMILES,GPR151 ag,MITF inh,FBW7 activator,TEAD-YAP inh,GPR151 confirm,GPR119 counter
O=C(CCn1nnc2ccccc2c1=O)N1CCN(C(=O)c2ccco2)CC1,-1.1,5.2,0.0,7.5,.,.
COc1cccc(/C=N/NC(=O)/C(=C\c2cccs2)NC(=O)c2ccccc2)c1O,6.2*,-66.0,-0.2,15.5,-0.3,-12.3
O=C(Cn1cc(C(=O)c2ccccc2)c(=O)c2ccccc21)Nc1ccc2c(c1)OCCO2,6.6*,-4.8,-0.5,7.5,0.4,6.4
CCOc1ccccc1CNc1sc2c(c1C(=O)Nc1ccc(OC)cc1OC)CCC2,10.8*,14.8,-0.1,1.0,1.6,10.7
CCOC(=O)C1(CCc2ccccc2)CCN(Cc2cnc(C)s2)CC1,9.8*,-2.3,-0.1,-5.3,0.0,-5.9
COc1cc(C2C(C(=O)OC3CCCCC3)=C(C)NC3=C2C(=O)CC(C)(C)C3)cc(OC)c1OC (stereo not given),12.4*,-8.6,0.1,-5.0,-0.3,6.2
Cc1ccccc1NC(=O)c1ccccc1-c1ccccc1C(=O)O,-1.7,2.5,0.1,4.0,.,.
O=c1c2c3c(sc2nc2c4ccccc4c4nnnn4n12)CCCC3,1.6,5.2,0.0,3.3,.,.
CN(C)C(NC(=O)Cc1ccccc1)C(Cl)(Cl)Cl (stereo not given),6.0*,26.6,-0.1,-2.5,-0.8,-7.8
COc1cc(CN2CCCCCC2)cc(OC)c1O,2.6,17.6,0.1,10.0,.,.
CSc1ccc(S(=O)(=O)Nc2ccc(S(=O)(=O)N3CCOCC3)cc2)cc1,5.8*,-0.4,-0.1,-2.0,0.1,3.6
CC(=O)Nc1ccc(Nc2cc(C)nc(NCCCN3CCCC3=O)n2)cc1,5.6*,7.7,-0.2,-5.3,-0.8,-8.1
O=C(Nc1ccccc1N(C(=O)C1CC1)S(=O)(=O)c1cccs1)C1CC1,5.0*,2.8,-0.1,2.6,-0.1,15.4
Cc1cc(=O)n2[nH]c(-c3ccc(Br)cc3)cc2n1,-0.5,15.1,0.0,-63.9,.,.
CN(C)c1ccc(/C=C2\N=C(c3ccccc3F)OC2=O)cc1,1.7,5.5,0.1,-25.3,.,.
O=C1/C(=C/c2ccccn2)SC(=S)N1Cc1ccc2c(c1)OCO2,-1.7,-10.9,-0.2,2.3,.,.
CC12C=CC(C3OCCO3)(O1)C1C(=O)N(c3ccc(Cl)cc3)C(=O)C12 (stereo not given),6.4*,5.2,0.0,12.3,-0.3,-0.7
COc1ccc(N2C(=O)CSC2c2cccc(F)c2)c(OC)c1 (stereo not given),-1.1,-25.0,0.1,3.4,.,.
COc1cccc2c1OCCCN(Cc1nc(Cc3ccccc3Cl)no1)C2,5.7*,1.6,0.1,-1.6,-1.4,-8.2
COc1ccc2[nH]c(C)cc(=O)c2c1,0.6,12.1,0.1,10.7,.,.
COc1cc(OC)cc(C(=O)N2CCN(Cc3ccc4ccccc4c3)CC2)c1,-1.9,38.7,0.4,5.9,.,.
O=C(NCc1ccccc1)N1CCC(O)(c2cccnc2)CC1,-0.7,-0.4,0.3,2.7,.,.
COc1ccc(CCNC(=O)CN2N=C(c3ccc(C)cc3)CCC2=O)cc1OC,6.7*,-5.7,0.0,-7.1,0.8,-1.8
C=CCn1c(SCC(=O)NCc2ccc3c(c2)OCO3)nc2sc3c(c2c1=O)CCC3,-0.6,-5.3,-0.1,-11.3,.,.
COc1ccc(S(=O)(=O)Nc2ccc(NC(C)=O)cc2)cc1Cl,-0.2,-5.0,-0.1,0.8,.,.
SMILES,GPR151 ag,MITF inh,FBW7 activator,TEAD-YAP inh,GPR151 confirm,GPR119 counter
CCC(CC)C(=O)Nc1nnc(SCC(=O)Nc2nnc(C)s2)s1,4.9*,4.0,0.2,1.2,-0.5,5.8
COc1ccc(CCn2c(=O)[nH]c3cc(C(=O)NCc4ccco4)ccc3c2=O)cc1OC,6.1*,8.8,0.2,2.9,-0.4,-3.7
COC(=O)c1ccc(N2C(=O)c3ccc(-c4nc5ccccc5c(=O)o4)cc3C2=O)cc1,-0.5,8.7,0.9,1.5,.,.
O=C(CC(NCCO)C(=O)O)Nc1ccccc1 (stereo not given),6.8*,-6.9,0.0,0.9,1.1,-0.7
CCOC(=O)c1cnc2c(OC)cccc2c1Nc1cccc(C(=O)O)c1,5.3*,11.4,-0.1,-2.7,1.7,12.1
Cc1ccc(S(=O)(=O)Nc2cc(C(=O)N3CCOCC3)ccc2N2CCCCC2)cc1,0.3,-3.7,-0.2,1.8,.,.
CC(=O)CC/C=C(\C)CCC=C(C)C,6.1*,4.9,0.0,4.0,-0.8,-2.7
CNC(=S)NNc1nc(Nc2ccccc2)nc(N2CCOCC2)n1,1.3,-2.5,-0.1,-11.1,.,.
CC(C)Oc1ccccc1/C=C1/SC(N2CCN(C)CC2)=NC1=O,-1.1,-7.0,0.0,-8.5,.,.
CC1=C(C(=O)N2CCOCC2)C(c2ccc(Cl)cc2)NC(=S)N1 (stereo not given),0.2,-11.3,-0.1,-3.7,.,.

# High-throughput results deposited in PubChem BioAssay by The Scripps Research Institute Molecular Screening Center.
